Common to all, as to assay: NCI-60 one-dose screen, 48 h (100 = growth as untreated, 0 = no growth, -100 = all killed)
One experiment relates to NCI-H226 lung. The conditions noted are these: 10 µM.
The next experiment concerns NCI-H322M lung. The conditions noted are these: 10 µM.
In the next experiment the test system is HOP-62 NSCLC. The conditions noted are these: 10 µM.
Another experiment concerns HOP-92 NSCLC. The following applies: 10 µM.
The subject of a further experiment is NCI-H522 lung. The following applies: 10 µM unless noted.
For a further experiment, the system named is 786-0 renal. The following applies: 10 µM.
Another experiment has as its system COLO 205 colon. The following applies: 10 µM.
For another experiment, the system named is DU-145 prostate. The following applies: 10 µM unless noted.
In another experiment the test system is K-562 leukemia. The following applies: 10 µM.
The next experiment relates to MALME-3M melanoma. The conditions noted are these: 10 µM.
In a further experiment the test system is MDA-MB-231 breast. The following applies: 10 µM.
A further experiment has as its system RXF 393 renal. The conditions noted are these: 10 µM unless noted.
Another experiment has as its system SF-268 CNS. The following applies: 10 µM.
Another experiment concerns SF-295 CNS. The following applies: 10 µM.
The test system of another experiment is SF-539 CNS. The conditions noted are these: 10 µM.
The subject of the next experiment is M14 melanoma. The following applies: 10 µM.
For another experiment, the system named is A549/ATCC NSCLC. The following applies: 10 µM.
In a further experiment the test system is UACC-257 melanoma. The following applies: 10 µM.

Values joined by “and” are separate entries in the source; they are usually repeats but may differ in a detail not shown here. Equal values may be shown once. About 83,000 compounds went through this panel and 20% of them were active in at least one assay; those are over-represented in the sample as a whole.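 Note: values are percent growth. 100 is the growth of untreated cells, values between 100 and 0 indicate rising inhibition; between -100 and 0 indicates cell death.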 Active and inactive are the calls of the source. The calls were made as follows: active = growth percent below 10; inactive = the rest.

Take `O=C(O)COc1ccc(OCC(=O)O)cc1`: the growth in the experiment on NCI-H226 lung is -60.2% (active); in the experiment with NCI-H322M lung, 39.3% (inactive); with HOP-62 NSCLC it was -15% (active); with HOP-92 NSCLC, -3.9% (active); with NCI-H522 lung, -3.87% (active); in the experiment on 786-0 renal it was -9.28% (active). Also, the growth in the experiment with COLO 205 colon was 16% (inactive); in the experiment with DU-145 prostate it was 5.6% (active); in the experiment with K-562 leukemia, 20% (inactive); in the experiment with MALME-3M melanoma, 21.3% (inactive); in the experiment with MDA-MB-231 breast it was 27.8% (inactive); in the experiment with RXF 393 renal, 24.7% (inactive). Further, the growth in the experiment with SF-268 CNS was 14.2% (inactive); in the experiment with SF-295 CNS, -9.53% (active); with SF-539 CNS, -0.842% (active); in the experiment with M14 melanoma it was 20.7% (inactive).

Turning to `CCN1/C(=C/C=C/C=C/c2sc3ccccc3[n+]2CC)Sc2ccccc21`, the growth in the experiment on NCI-H226 lung is 11.8% (inactive); in the experiment on NCI-H322M lung, 5.13% (active); in the experiment on HOP-62 NSCLC, -29% (active); with HOP-92 NSCLC, -28.3% (active); in the experiment on NCI-H522 lung, -57.6% (active); in the experiment with A549/ATCC NSCLC, -64.5% (active). Further, the growth in the experiment with 786-0 renal is -57.6% (active); in the experiment with COLO 205 colon, -87.7% (active); in the experiment on DU-145 prostate, -17.2% (active); in the experiment with K-562 leukemia it was -46.4% (active); in the experiment on MALME-3M melanoma, -32.8% (active); in the experiment with MDA-MB-231 breast it was 8.54% (active). Besides, the growth in the experiment with RXF 393 renal is -64.4% (active); in the experiment on SF-268 CNS, -75.4% (active); in the experiment with SF-295 CNS, -23.8% (active); in the experiment with SF-539 CNS, -57% (active); with UACC-257 melanoma, -57.7% (active); with M14 melanoma, -81.7% (active).

Regarding `COC(=O)C1C(O)C(C)C(O)C(C)C=C(C)C2=C3C(=C(C)C(=O)c4c(O)c(c(C)c(OC(C)=O)c43)NC(=O)C(C)=C/C=C\C(C)C(O)C(C)C1O)OCO2` (centres undefined), the growth was 104% (inactive) with NCI-H226 lung; 140% (inactive) in the experiment with NCI-H322M lung; -5.62% (active) with HOP-92 NSCLC; 75.3% (inactive) with NCI-H522 lung; 112% (inactive) in the experiment on A549/ATCC NSCLC; 101% (inactive) in the experiment on 786-0 renal. The growth was 125% (inactive) in the experiment on COLO 205 colon; 115% (inactive) in the experiment on DU-145 prostate; 127% (inactive) with K-562 leukemia; 126% (inactive) in the experiment on MALME-3M melanoma; 105% (inactive) in the experiment on MDA-MB-231 breast; 125% (inactive) with RXF 393 renal. In addition, the growth was 112% (inactive) in the experiment on SF-268 CNS; 108% (inactive) in the experiment on SF-295 CNS; 110% (inactive) in the experiment on SF-539 CNS; 118% (inactive) in the experiment with UACC-257 melanoma; 108% (inactive) with M14 melanoma.

On to `CCO/C=C1\SC(=S)N(c2cccc(O)c2)C1=O`, for which the growth in the experiment with NCI-H226 lung was 96.1% (inactive); in the experiment on NCI-H322M lung, 95.8% (inactive); with HOP-62 NSCLC, 97.4% (inactive); in the experiment with 786-0 renal it was 101% (inactive); in the experiment with COLO 205 colon it was 109% (inactive); in the experiment on DU-145 prostate, 109% (inactive). The growth with K-562 leukemia was 89.9% (inactive); in the experiment with MALME-3M melanoma it was 88.2% (inactive); in the experiment with MDA-MB-231 breast it was 102% (inactive); in the experiment on RXF 393 renal, 102% (inactive); in the experiment on SF-268 CNS, 103% (inactive); in the experiment with SF-295 CNS, 99.5% (inactive). The values for the growth with SF-539 CNS and in the experiment with M14 melanoma were 102% (inactive) and 105% (inactive), respectively.

For the molecule `Nc1nc(=S)c2ncn(C3OC(CO)C(O)C3O)c2[nH]1` (centres undefined), the growth was 113% (inactive) and 35.5% (inactive) with NCI-H226 lung; 128% (inactive) and 64.3% (inactive) in the experiment with NCI-H322M lung; 106% (inactive) and 35.4% (inactive) in the experiment with HOP-62 NSCLC; 29.5% (inactive) with HOP-92 NSCLC; 96.7% (inactive) and -12% (active) with NCI-H522 lung; 92.9% (inactive) and 27.9% (inactive) with A549/ATCC NSCLC. Besides, the growth with 786-0 renal was 103% (inactive) and 22.2% (inactive); in the experiment with COLO 205 colon it was 155% (inactive) and 12.4% (inactive); in the experiment with DU-145 prostate, 108% (inactive) and 23.2% (inactive); in the experiment with K-562 leukemia it was 108% (inactive); with MALME-3M melanoma, 170% (inactive) and 15% (inactive); with MDA-MB-231 breast, 105% (inactive) and 26.1% (inactive). The growth in the experiment on RXF 393 renal is 108% (inactive) and -8.38% (active); with SF-268 CNS it was 101% (inactive) and 34.5% (inactive); in the experiment on SF-295 CNS, 109% (inactive) and 18.3% (inactive); in the experiment on SF-539 CNS, 107% (inactive) and 22.3% (inactive); in the experiment on UACC-257 melanoma, 98.9% (inactive) and 31.5% (inactive); with M14 melanoma, 109% (inactive) and 15.5% (inactive).

`CC(=O)OCC(OC(C)=O)C(OC(C)=O)C(OC(C)=O)C(OC(C)=O)C(/C=N/Nc1ccccc1)=N/Nc1ccccc1` (centres undefined): the growth was 72.7% (inactive) in the experiment on NCI-H226 lung; 65% (inactive) in the experiment with NCI-H322M lung; 66.8% (inactive) in the experiment on HOP-62 NSCLC; 79.5% (inactive) in the experiment with HOP-92 NSCLC; 40.6% (inactive) in the experiment with NCI-H522 lung; 60.9% (inactive) in the experiment with A549/ATCC NSCLC. In addition, the growth is 63.6% (inactive) in the experiment with 786-0 renal; 97.1% (inactive) with COLO 205 colon; 78.4% (inactive) in the experiment with DU-145 prostate; 22.4% (inactive) in the experiment on K-562 leukemia; 84.5% (inactive) with MALME-3M melanoma; 58.8% (inactive) in the experiment with MDA-MB-231 breast. In addition, the growth in the experiment with RXF 393 renal is 77% (inactive); in the experiment on SF-268 CNS it was 71.5% (inactive); in the experiment on SF-295 CNS, 46.6% (inactive); in the experiment with SF-539 CNS, 89.9% (inactive); in the experiment with UACC-257 melanoma it was 82.3% (inactive); in the experiment on M14 melanoma, 82.3% (inactive).

Take `O=C(/C=C/c1cccnc1)c1ccccc1`: the growth in the experiment on NCI-H226 lung is 96.6% (inactive); with NCI-H322M lung, 113% (inactive); in the experiment on HOP-62 NSCLC it was 108% (inactive); in the experiment on HOP-92 NSCLC it was 84% (inactive); in the experiment on NCI-H522 lung, -44.2% (active); in the experiment on A549/ATCC NSCLC, 99.3% (inactive). In addition, the growth in the experiment with 786-0 renal is 93.7% (inactive); with COLO 205 colon it was 101% (inactive); in the experiment with DU-145 prostate, 105% (inactive); in the experiment on K-562 leukemia, 28.9% (inactive); in the experiment on MALME-3M melanoma, 94.2% (inactive); in the experiment with MDA-MB-231 breast, 116% (inactive). Further, the growth is 112% (inactive) in the experiment on RXF 393 renal; 100% (inactive) in the experiment with SF-268 CNS; 112% (inactive) in the experiment with SF-295 CNS; 96.2% (inactive) in the experiment on SF-539 CNS; 93.5% (inactive) in the experiment with UACC-257 melanoma; 88.6% (inactive) with M14 melanoma.

For the origin of these results see PubChem BioAssay (NCI).
